# Source: PubChem BioAssay (NCATS)
# The source made the active and inactive calls. Calls follow the shape of the dose curve; as a rule, active = well fitted cell-killing curve with a large enough effect; inconclusive = small, poorly fitted or top-dose-only effect; inactive = flat fitted curve, though single readings scatter.
# Assay: MultiTox-Fluor Cytotoxicity Assay - LYMP1-003 - Live Cells (AID 962);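 also: cells exposed to compound for 16 hours at 37 °C; 0% = DMSO only and full loss = 92 µM tetraoctylammonium bromide; cytotoxic hits lower the live-cell protease signal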
# Details: LYMP1-003 lymphoblastoid cells, MultiTox-Fluor live-cell protease fluorescence; series mostly up to 92.2 µM; activity change, negative = fewer live cells: at the top concentration
# Summary of the method: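 Readout: live-cell fluorescence (Ex/Em=405/510) from GF-AFC cleavage after 60 min MultiTox-Fluor reagent at room temperature. Lymphoblastoid LYMP1-003 cells, 16 hr compound treatment, 37 C. Concentration-response fitted to standard Hill equation for AC50.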
row,SMILES,"activity change, negative = fewer live cells"
1,CC(=O)O[C@@H]1CC(C)=C2[C@H]1[C@H](C)CC[C@H]2/C=C(\C)C(=O)O,-3.04% (inactive)
2,Cc1ccc(N)cc1O,0.242% (inactive)
3,Nc1ccccc1N,-13.3% (inactive)
